Screening data deposited in PubChem BioAssay by National Center for Advancing Translational Sciences (NCATS).
Abeta rescue: restores growth of yeast expressing A-beta42 peptide; yeast expressing A-beta42, growth rescue, OD600, 48 h; response scale: 0% DMSO, 100% iron-clioquinol control; 0.063% of 410,000 active; Potency, µM (highest dose often 46.1 µM), usual class: activators; note: potency is the fitted concentration of half-maximal effect; nearly all actives have a fitted effect of over 55% in size
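Yeast growth medium received pinned compounds, then yeast cells expressing toxic A-beta were added; plates incubated at 30 C for 48 hr. Growth read as absorbance at 600 nm, normalized to DMSO and equimolar FeCl3 plus clioquinol controls.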
TDP-43 yeast inh: TDP-43 toxicity inhibition in yeast | TDP-43 expressing yeast growth rescue, BacTiter-Glo, 24 h | Potency, µM (highest dose often 46.1 µM), for inactives: at the top dose growth rescue (activation), hits mostly activators | 1.8% of 410,000 active | AID 652104; note: potency is the fitted concentration of half-maximal effect; % of control where 0% means no effect; nearly all actives have a fitted effect of over 50% in size
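Readout is BacTiter-Glo luminescence of cell growth, so inhibitors register as activators. TDP-43-expressing yeast at OD600=0.02 in galactose medium, after raffinose pregrowth to mid-log, were incubated with compound for 24 hr at 30 deg C.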
FUS yeast rescue: FUS proteinopathy suppression in yeast | S. cerevisiae FUS-expressing, growth rescue, OD600, 24 h | Potency, µM (titrated, usually from 76.6 µM), usual class: activators | 0.24% of 390,000 active | AID 1347120;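 note: potency is the fitted concentration of half-maximal effect; plate controls were DMSO vehicle for no effect and reference control for full effect; nearly all actives have a fitted effect of over 55% in size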
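Quantitative HTS measuring growth restoration of FUS-toxic yeast. Galactose-induced cells (OD 0.005) were exposed 24hr at 30C to compounds at several concentrations, then absorbance at 600 nm was recorded.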
pAkt inh: blocks phosphorylation of Akt; Neuro2A IGF-stimulated pAkt S473 HTRF, 20 min; hits give low values; activity change, % for hits at 50 µM; 0.32% of 360,000 active; in the data active = activity change below about -80%; inconclusive = mostly about -51% to -80%; note: % is set by controls: 0 for no effect and ±100 for the full control effect
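Single-point screen (50 µM final compound) in Neuro2A cells stimulated 20 min with 6 nM IGF at 37 deg C. After lysis, Ser473-phosphorylated Akt read by HTRF (ex 330 nm, em 615/665 nm) as the 665/615 ratio.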
aSyn rescue: rescues yeast growth from alpha-synuclein toxicity; Yeast expressing alpha-synuclein, growth rescue, BacTiter-Glo, 24 h; Potency, µM (series often up to 46.1 µM), for inactives: top-dose growth rescue (activation), hits mostly activators; 0.14% of 370,000 active; AID 652106; note: potency is the fitted concentration of half-maximal effect; % of control where 0% means no effect; nearly all actives have a fitted effect of over 65% in size
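Readout is rescue of growth in alpha-synuclein-expressing yeast, so inhibitors of toxicity appear as activators. Growth after 24 hr at 30 deg C in galactose medium is quantified by luminescence.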
* = called active by the depositor; i = inactive; ? = inconclusive; / = no result shown; [ ] = another dose, or the depositor's remark. Sampled rows, rich in hits. Any-hit rate of the full collection: about 2.3%. Unless noted, calls come from the whole dose curve; as a rule, active = well fitted curve in the direction sought with a large enough effect; inconclusive = small, poorly fitted or top-dose-only effect, or another doubt; inactive = no such curve, though single readings can be large; an effect the other way counts as inactive or inconclusive.

SMILES	Abeta rescue	TDP-43 yeast inh	FUS yeast rescue	pAkt inh	aSyn rescue
CCCCCn1c(CCCNC(=O)c2ccc(Cl)cc2)nc2ccccc21	i	15%	i	/	/
CCCNS(=O)(=O)c1ccc(OCC(=O)Nc2ccccc2F)cc1	?	15%	i	-102%*	-5%
O=[N+]([O-])c1nn(-c2ccccc2)n(O)c1=NC1CCN(Cc2ccccc2)CC1	i	4%	i	i	-4%
COc1cc(Nc2nc(SCC(=O)c3ccc(Cl)c(Cl)c3)nc3ccccc23)cc(OC)c1	i	13µM*	i	/	/
Cc1csc2nc(-c3cccc(NC(=O)C(C)C)c3)cn12	i	8%	i	/	/
O=C(NCC(F)(F)F)c1cc2c(c(-c3cccc(-c4ccccc4F)c3)n1)[C@H](CCO)N(C(=O)CC1CC1)C2	i	21%	?	i	11%
COc1ccc(Oc2ncccc2[N+](=O)[O-])cc1	i	5%	i	i	1%
CN(Cc1ccccc1)c1ccc(-c2nc(-c3ccco3)no2)cc1[N+](=O)[O-]	i	4%	i	/	/
COc1ccc(NC(=O)CNC(c2ccccc2)c2ccccc2)cc1Cl	i	-18%	i	i	3%
CCOc1ccc(CNC(=O)C2CCN(S(=O)(=O)N3CCCCC3)CC2)cc1	i	0%	i	/	/
COc1cccc(CNC(=O)C2CCCN(S(=O)(=O)c3ccc4c(ccn4C)c3)C2)c1OC (centres undefined)	i	10%	i	/	/
O=C(NCc1cccs1)Nc1cccs1	i	12%	i	-114%*	2%
COc1ccc(Nc2oc(COc3ccc(C)cc3)nc2C#N)cc1	i	22µM*	i	/	/
Oc1ccc(-c2c(C3=CCCCC3)sc3ccccc23)cc1	i	20µM*	i	i	-46%
COc1ccc(N2CCN(C(=O)c3nc(SC)ncc3Cl)CC2)cc1	i	20µM*	i	/	/
Cc1ccc(-n2nnnc2CNC(=O)C(C)(C)C)cc1C	i	11%	i	/	/
CCOc1ccc(C(=O)NCC(c2ccco2)S(=O)(=O)c2ccc(C)cc2)cc1 (centres undefined)	i	?	i	/	/
COc1ccc2nc(N3C(=O)CC(C(C)c4ccccc4)C3=O)sc2c1 (centres undefined)	i	11µM*	/	i	1%
COc1ccc(NC(=O)C(=O)NCC2(c3ccccc3)CCCC2)c(OC)c1	i	8%	i	/	/
CC1CCN(c2nc3ccc(C(=O)NCc4ccc(Cl)cc4)cc3s2)CC1	i	13%	i	/	/
COc1ccc(C(C)(NC(C)=O)c2nc(-c3cccc(C(F)(F)F)c3)cs2)cc1 (centres undefined)	i	35µM*	?	i	4%
COc1ccc(NC(=O)c2nc(SC)ncc2Cl)cc1	i	20µM*	i	i	1%
Cn1nnc(NC(=S)NC(=O)c2ccc3ccccc3c2)n1	i	?	i	i	-2%
Cc1nc2scc(-c3ccc(Cl)cc3)c2c(=O)n1N	i	11%	i	i	0%
CSc1nc(SCC(=O)NCc2ccco2)c2c3c(sc2n1)COC(C)(C)C3	i	-7%	?	i	0%
SMILES	Abeta rescue	TDP-43 yeast inh	FUS yeast rescue	pAkt inh	aSyn rescue
COc1ccccc1C(=O)Nc1ccc(Br)cc1C	i	18µM*	i	i	4%
CCCn1nc(C(=O)NCC2COc3ccccc3O2)c2ccccc2c1=O (centres undefined)	i	22µM*	i	i	2%[1.84 µM]
CSc1nc2ccccc2n1Cc1cccc(F)c1	i	18µM*	i	i	0%
O=C(CN1C(=O)COc2ccc(S(=O)(=O)NC3CCCC3)cc21)Nc1ccc(Cl)cc1F	i	-4%	i	/	/
N/C(=N\OC(=O)Cc1ccc(-c2ccccc2)cc1)c1ccccn1	i	13µM*	i	i	-1%
O=C(N/N=C/c1ccccc1C(=O)O)c1ccccc1Br	i	-4%	i	i	1%
Clc1ccc(Cl)c2sc(N3CCCC3)nc12	i	7.1µM*	i	i	19%
CC(=O)NC(c1ccc(N(C)C)cc1)c1cc(Cl)c2cccnc2c1O (centres undefined)	i	28µM*	i	i	15%
Cc1ccc(NC(=O)CSc2n[nH]c(-c3ccc(F)cc3)n2)cc1F	i	9%	i	/	/
Cc1nn2c(COc3ccc(NC(=O)C(C)C)cc3)nnc2c2ccccc12	i	15%	i	i	-4%
COc1cccc(-c2cnc3c(NC(C)=O)cc(-c4ccccc4OC)cn23)c1	i	20µM*	i	i	6%
CCCCC(=O)NC(c1cccs1)c1cc(Cl)c2cccnc2c1O (centres undefined)	?	0%	i	i	22µM*
CCCC[C@@H]1CNC(=S)N1CCc1cccc2ccccc12	?	35µM*	i	i	21%
CCc1ccc(CNC(=O)CCc2c(C)nn(-c3ccc(N4CCCCC4)nn3)c2C)cc1	i	0%	i	/	/
Cc1cc(N)n2ncc(-c3ccc(Cl)cc3)c2n1	i	8.9µM*	i	i	-12%
CCC(C)n1c(=O)c2sccc2n2c(CCCC(=O)Nc3ccc(F)cc3)nnc12 (centres undefined)	i	17%	i	/	/
CCc1nn2c(=O)cc(COC(=O)c3ccccc3NC(=O)c3cccs3)nc2s1	i	16%	i	/	/
Cc1ccc(NC(=O)c2ccc(-c3cc(Cl)ccc3Cl)o2)c(C)c1	i	-10%	i	i	0%
COc1cc2[nH]c(=O)n(CCCCCC(=O)NCCc3ccccc3)c(=O)c2cc1OC	i	1%	i	/	/
Cc1cccc(N2CCN(C(=O)c3ccc4c(c3)c(C)c(C)n4C)CC2C)c1 (centres undefined)	i	16µM*	?	i	1%
CC(C)(C)c1ccc(OCC(=O)NNC(=S)NC(=O)c2ccccc2[N+](=O)[O-])c(Br)c1	i	18µM*	i	i	?
